PubChem BioAssay AID1159580 (chemical genetic matrix, 2015)
Where “and” joins values, the source holds several entries; their conditions need not be identical. Identical values can stand only once. Hit rate of the full screen: of about 5,500 compounds, about 2,000 (36%) were called active. About 18% were inconclusive and are not listed. Rule as the data show it: active = normalized growth mostly below about 0.91 (no sharp cut-off); inconclusive = no clear call, values can overlap the other calls; inactive = mostly above about 0.92. Some of the results follow.

Test: chemical genetic growth profiling, strain panel (AID 1159580);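 also: tested at 20 µM; growth read once vehicle control cultures reached saturation at 30 °C; 1 = growth at the plate median or of vehicle wells; lower values mean less growth of the strain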
Conditions: growth OD

Measured: normalized growth

O=C(O)c1cc(=O)c2c(Cl)cc(Cl)cc2[nH]1
inactive: S. cerevisiae deletion strains, locus YJL187C, strain SWE1, active compounds read low 1.02 | S. cerevisiae deletion strains, locus YJR043C, strain POL32, active compounds read low 1 | S. cerevisiae deletion strains, locus YJR075W, strain HOC1, active compounds read low 0.985 | S. cerevisiae deletion strains, locus YKL009W, strain mrt4, active compounds read low 1 | S. cerevisiae deletion strains, locus YKL068W, active compounds read low 1 | S. cerevisiae deletion strains, locus YKL085W, strain MDH1 (second series), active compounds read low 1.01 | S. cerevisiae deletion strains, locus YKL085W, strain MDH1, active compounds read low 1.01 | S. cerevisiae deletion strains, locus YKL160W, strain elf1, active compounds read low 1.01 | S. cerevisiae deletion strains, locus YKL190W, strain CNB1, active compounds read low 1 | S. cerevisiae deletion strains, locus YKR001C, strain vps1, active compounds read low 1.05 | S. cerevisiae deletion strains, locus YKR026C, strain gcn3, active compounds read low 1.02 | S. cerevisiae deletion strains, locus YKR091W, strain srl3, active compounds read low 1.01 | S. cerevisiae deletion strains, locus YLL001W, strain dnm1, active compounds read low 1.03 | S. cerevisiae deletion strains, locus YLL026W, active compounds read low 1.01 | S. cerevisiae deletion strains, locus YLL041C, strain sdh2, active compounds read low 1.01 | S. cerevisiae deletion strains, locus YLR027C, strain aat2, active compounds read low 1.01 | S. cerevisiae deletion strains, locus YLR039C, strain RIC1, active compounds read low 1.04 | S. cerevisiae deletion strains, locus YLR058C, strain SHM2, active compounds read low 1.01 | S. cerevisiae deletion strains, locus YLR102C, strain apc9, active compounds read low 1.01 | S. cerevisiae deletion strains, locus YLR221C, strain rsa3, active compounds read low 1.02 | S. cerevisiae deletion strains, locus YLR258W, strain gsy2, active compounds read low 1.02 | S. cerevisiae deletion strains, locus YLR262C, strain YPT6 (second series), active compounds read low 1.01 | S. cerevisiae deletion strains, locus YLR262C, strain YPT6, active compounds read low 1.03 | S. cerevisiae deletion strains, locus YLR268W, strain sec22, active compounds read low 1.03 | S. cerevisiae deletion strains, locus YLR320W, strain mms22, active compounds read low 1.03 | S. cerevisiae deletion strains, locus YLR330W, strain CHS5, active compounds read low 1.01 | S. cerevisiae deletion strains, locus YLR342W, strain FKS1 (second series), active compounds read low 1.02 | S. cerevisiae deletion strains, locus YLR342W, strain FKS1, active compounds read low 1.02 | S. cerevisiae deletion strains, locus YLR357W, strain rsc2, active compounds read low 1 | S. cerevisiae deletion strains, locus YLR370C, strain arc18, active compounds read low 1.02 | S. cerevisiae deletion strains, locus YLR371W, strain rom2, active compounds read low 1 | S. cerevisiae deletion strains, locus YLR384C, strain iki3, active compounds read low 1.01 | S. cerevisiae deletion strains, locus YLR418C, strain cdc73, active compounds read low 1.05 | S. cerevisiae deletion strains, locus YML016C, strain PPZ1, active compounds read low 1.01 | S. cerevisiae deletion strains, locus YML032C, strain rad52, active compounds read low 1.01 | S. cerevisiae deletion strains, locus YML120C, strain ndi1, active compounds read low 1.02 | S. cerevisiae deletion strains, locus YML124C, strain tub3, active compounds read low 1.01 | S. cerevisiae deletion strains, locus YMR058W, strain fet3, active compounds read low 1.01 | S. cerevisiae deletion strains, locus YMR078C, strain ctf18, active compounds read low 1.03 | S. cerevisiae deletion strains, locus YMR125W, strain sto1, active compounds read low 1 | S. cerevisiae deletion strains, locus YMR129W, active compounds read low 1.01 | S. cerevisiae deletion strains, locus YMR205C, strain PFK2, active compounds read low 1.01 | S. cerevisiae deletion strains, locus YMR223W, strain ubp8, active compounds read low 1.03 | S. cerevisiae deletion strains, locus YMR231W, strain pep5, active compounds read low 1.01 | S. cerevisiae deletion strains, locus YMR263W, strain SAP30, active compounds read low 1 | S. cerevisiae deletion strains, locus YMR307W, strain GAS1, active compounds read low 1.04 | S. cerevisiae deletion strains, locus YNL067W, strain RPL9B, active compounds read low 0.997 | S. cerevisiae deletion strains, locus YNL071W, strain lat1, active compounds read low 1.02 | S. cerevisiae deletion strains, locus YNL153C, strain GIM3, active compounds read low 1 | S. cerevisiae deletion strains, locus YNL175C, strain NOP13, active compounds read low 0.996 | S. cerevisiae deletion strains, locus YNL197C, strain WHI3, active compounds read low 1.01 | S. cerevisiae deletion strains, locus YNL209W, strain ssb2, active compounds read low 1 | S. cerevisiae deletion strains, locus YNL224C, strain SQS1, active compounds read low 0.995 | S. cerevisiae deletion strains, locus YNL233W, strain BNI4, active compounds read low 1 | S. cerevisiae deletion strains, locus YNL248C, strain rpa49, active compounds read low 1.01 | S. cerevisiae deletion strains, locus YNL250W, strain rad50, active compounds read low 1.03 | S. cerevisiae deletion strains, locus YNL271C, strain bni1, active compounds read low 1.02 | S. cerevisiae deletion strains, locus YNL298W, strain CLA4, active compounds read low 1.01 | S. cerevisiae deletion strains, locus YNL307C, strain MCK1, active compounds read low 1.02 | S. cerevisiae deletion strains, locus YNL322C, strain KRE1 (second series), active compounds read low 1.02 | S. cerevisiae deletion strains, locus YNL322C, strain KRE1, active compounds read low 0.993 and 1 | S. cerevisiae deletion strains, locus YNR049C, strain mso1, active compounds read low 1.01 | S. cerevisiae deletion strains, locus YNR052C, strain pop2, active compounds read low 1.02 | S. cerevisiae deletion strains, locus YOL006C, strain TOP1, active compounds read low 0.999 | S. cerevisiae deletion strains, locus YOL012C, strain htz1 1.91 | S. cerevisiae deletion strains, locus YOL147C, strain pex11, active compounds read low 1.02 | S. cerevisiae deletion strains, locus YOR001W, strain rrp6, active compounds read low 1.01 | S. cerevisiae deletion strains, locus YOR061W, strain CKA2, active compounds read low 1.02 | S. cerevisiae deletion strains, locus YOR069W, strain VPS5, active compounds read low 1.01 | S. cerevisiae deletion strains, locus YOR070C, strain gyp1, active compounds read low 1.01 | S. cerevisiae deletion strains, locus YOR080W, strain dia2, active compounds read low 1.02 | S. cerevisiae deletion strains, locus YOR083W, strain WHI5 (second series), active compounds read low 0.994 | S. cerevisiae deletion strains, locus YOR083W, strain WHI5, active compounds read low 1.02 | S. cerevisiae deletion strains, locus YOR106W, strain vam3, active compounds read low 1.01 | S. cerevisiae deletion strains, locus YOR136W, strain idh2, active compounds read low 1.02 | S. cerevisiae deletion strains, locus YOR144C, strain elg1, active compounds read low 1.01 | S. cerevisiae deletion strains, locus YOR184W, strain ser1, active compounds read low 1.02 | S. cerevisiae deletion strains, locus YOR265W, strain rbl2, active compounds read low 1.01 | S. cerevisiae deletion strains, locus YOR270C, strain vph1, active compounds read low 1.03 | S. cerevisiae deletion strains, locus YOR290C, strain snf2, active compounds read low 0.991 | S. cerevisiae deletion strains, locus YOR316C, strain cot1, active compounds read low 1.01 | S. cerevisiae deletion strains, locus YPL051W, strain arl3, active compounds read low 1.01 | S. cerevisiae deletion strains, locus YPL055C, strain LGE1, active compounds read low 0.992 | S. cerevisiae deletion strains, locus YPL078C, strain atp4, active compounds read low 1.01 | S. cerevisiae deletion strains, locus YPL106C, strain sse1, active compounds read low 0.999 | S. cerevisiae deletion strains, locus YPL240C, strain hsp82, active compounds read low 1.02 | S. cerevisiae deletion strains, locus YPL241C, strain CIN2, active compounds read low 1 | S. cerevisiae deletion strains, locus YPR119W, strain clb2, active compounds read low 1.01 | S. cerevisiae deletion strains, locus YPR141C, strain kar3, active compounds read low 1.01 | S. cerevisiae deletion strains, locus YPR163C, strain tif3, active compounds read low 1.02 | S. cerevisiae deletion strains, locus YPR167C, strain met16, active compounds read low 1.02 | S. cerevisiae deletion strains, strain wtn01, active compounds read low 1.02 | S. cerevisiae strains, strain wild type, active compounds read low 1
